A selection: hits, their analogues and other compounds. The true share with any hit is near 2.1%.
Gli-Sufu antag = Gli-Sufu pathway antagonists, primary screen, luciferase luminescence, Sufu-KO-LIGHT cells, uHTS. Sufu-KO-LIGHT fibroblasts, Gli luciferase reporter luminescence. inhibition, % at 5 µM. actives 0.74% (n = 340,000). AID 588413, 2011;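 active means inhibition above about 55%, limit read from the data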
GalR3 antagonist = GalR3 antagonists in HEK293 cells, primary screen, cell-based, fluorescence readout; inhibition, % at 3 µM; Galanin receptor type 3 (Homo sapiens), O60755; actives 0.44% (n = 360,000); HEK293 GalR3-CNG cAMP membrane potential fluorescence; galR3 body fused to GalR1 C-terminus;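 active means inhibition above the screen-wide average plus 3 SD, cut at about 13% in these data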;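 further: forskolin and galanin both at EC90 stimulate the cells; cAMP rise reported by CNG channel membrane potential dye signal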
Target sequence (O60755 1-299 limits assumed): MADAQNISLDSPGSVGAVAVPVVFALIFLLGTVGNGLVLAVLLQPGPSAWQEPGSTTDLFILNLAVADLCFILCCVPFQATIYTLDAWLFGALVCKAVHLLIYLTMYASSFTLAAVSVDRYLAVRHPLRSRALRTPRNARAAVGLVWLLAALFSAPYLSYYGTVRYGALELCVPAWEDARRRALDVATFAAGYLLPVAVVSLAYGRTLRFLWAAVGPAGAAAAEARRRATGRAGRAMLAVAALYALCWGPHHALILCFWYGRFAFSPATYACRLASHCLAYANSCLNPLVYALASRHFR
NR2F2 inh = NR2F2 transcriptional activity inhibitors, primary screen, cell-based, luciferase reporter, HEK293T, luminescence; COUP transcription factor 2 (Homo sapiens), P24468; HEK293T NGFI-A luciferase reporter; actives 0.7% (n = 370,000); AID 686940, 2013; inhibition, % at 8.6 µM;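 active means inhibition above a per-plate cutoff, mean inhibition of test wells between control levels plus 3 SD, cut at about 38% in these data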;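 further: cells cotransfected with COUP-TFII expression vector driving the NGFI-A reporter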
aDG glyco up = activators of alpha-DG glycosylation, primary screen, uHTS, Pro5-aDG cells, AlphaScreen | alpha-DG glycosylation AlphaScreen (IIH6); 0% Pro5, 100% B10-LARGE cell signal | activation, % at 10 µM | actives 0.22% (n = 360,000);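 active means activation of at least 8% versus controls, or a plate z-score of at least 8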;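 further: Pro5 are CHO cells carrying HIG-tagged alpha-DG that lacks glycosylation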
Env fusion inh = inhibitors of HIV-1 Env-driven cell-cell fusion, primary screen, HeLa-JRFL effector, CEM21 target cells, luciferase | inhibition, % at 12.3 µM | actives 1.1% (n = 360,000);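 active means mean replicate inhibition score of at least 50 and every replicate individually at or above 50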
Each line names hits and unclear results; the compound was inactive in the other large screens; [ ] = remark or other dose.

C[C@H]1CCCCO[C@@H](CN(C)C(=O)Nc2ccc(C(F)(F)F)cc2)[C@@H](C)CN([C@@H](C)CO)C(=O)c2cc(NS(=O)(=O)c3ccccc3)ccc2O1	Env fusion inh 64[16.7 µM] (no result: Gli-Sufu antag, GalR3 antagonist, NR2F2 inh, aDG glyco up)
COc1ccc(S(=O)(=O)N[C@H]2CC[C@H](CC(=O)NCCc3ccccc3)O[C@H]2CO)cc1	none (no result: Gli-Sufu antag, GalR3 antagonist, NR2F2 inh, aDG glyco up)
O=c1c2ccccc2nc(/C=C/c2ccc([N+](=O)[O-])o2)n1CCCO	Gli-Sufu antag 71 (no result: Env fusion inh)
CN(C(=O)COC(=O)/C=C/c1ccc2ccccc2n1)C1CCS(=O)(=O)C1 (stereo not given)	none
CN1C(=O)c2cc(NC(=O)NC3CCCC3)ccc2OC[C@@H]2O[C@H](CC(=O)NC3CCC3)CC[C@@H]21	Env fusion inh 71[16.7 µM] (no result: Gli-Sufu antag, GalR3 antagonist, NR2F2 inh, aDG glyco up)
CN(C)c1ncnc2c1ncn2C1OC(CO)C(O)C1O (stereo not given)	none (no result: Env fusion inh)
CCCCCCOC(=O)c1ccc(N)cc1	none
COc1ccc(S(=O)(=O)N2CCCCCC2)cc1NC(=O)CN(C)Cc1ccc2c(c1)OCO2	Env fusion inh 58
COc1cc(CNC(C)c2ccccc2)cc(Cl)c1OCC(=O)Nc1ccccc1 (stereo not given)	Env fusion inh 71
Cc1ccc(S(=O)(=O)Nc2cccc3c2O[C@@H](CN(C)Cc2ccc(Cl)c(Cl)c2)[C@H](C)CN([C@@H](C)CO)C3=O)cc1	none (no result: Gli-Sufu antag, GalR3 antagonist, NR2F2 inh, aDG glyco up)
Clc1ccc(CN(CC2CCCO2)C(c2cccs2)c2nnnn2C2CCCC2)cc1 (stereo not given)	Env fusion inh 117
Cc1cc(C)c(S(=O)(=O)NCCc2ccncc2)c(C)c1	none (no result: Gli-Sufu antag)
Cc1cc(OCc2cc(C(=O)N3CCC(Oc4cccnc4)CC3)no2)cc(C)c1Cl	Env fusion inh 67
CC(C)C#Cc1cnc2c(c1)C(=O)N([C@@H](C)CO)C[C@@H](C)[C@@H](CN(C)C(=O)CCN1CCCCC1)O2	none (no result: Gli-Sufu antag, GalR3 antagonist, NR2F2 inh, aDG glyco up)
CO[C@H](CN(C)C(=O)C1CC1)[C@H](C)CN(C(=O)Nc1ccc(C(F)(F)F)cc1)[C@@H](C)CO	Env fusion inh 56[16.7 µM] (no result: Gli-Sufu antag, GalR3 antagonist, NR2F2 inh, aDG glyco up)
O=C(CNC(=O)N1CC(=O)Nc2ccccc21)NCCc1cccc(F)c1	none
CC(C)(C)c1cc[n+](C2=C([O-])c3ccccc3C(=O)/C2=N\S(=O)(=O)c2cccs2)cc1	aDG glyco up 3.9
Cc1ccc(S(=O)(=O)N2CCCCC2)cc1NC(=O)Cn1c(=O)cnc2ccccc21	Env fusion inh 59
COCC#Cc1cnc2c(c1)C(=O)N([C@@H](C)CO)C[C@@H](C)[C@H](CN(C)C(=O)c1ccc(F)cc1)O2	none (no result: Gli-Sufu antag, GalR3 antagonist, NR2F2 inh, aDG glyco up)
CC(C)(C)NC(=O)C(c1ccncc1)n1c(=O)c(-c2cc3ccccc3[nH]2)nc2ccccc21 (stereo not given)	Env fusion inh 58 (no result: Gli-Sufu antag)
COc1ccc(S(=O)(=O)N(C)C[C@@H]2Oc3ccc(NC(=O)Cc4cn(C)c5ccccc45)cc3CC(=O)N([C@H](C)CO)C[C@@H]2C)cc1	Env fusion inh 76[16.7 µM] (no result: Gli-Sufu antag, GalR3 antagonist, NR2F2 inh, aDG glyco up)
CC(C)C[C@H](NC(=O)c1[nH]cnc1C(=O)N[C@@H](Cc1ccccc1)C(=O)OC(C)(C)C)C(=O)OCc1ccccc1	Env fusion inh 58
CCN1C[C@@H](C)[C@H](OC)CN(C)C(=O)c2cc(NC(=O)c3ccno3)ccc2OC[C@H]1C	none (no result: Gli-Sufu antag, GalR3 antagonist, NR2F2 inh, aDG glyco up)
CCn1cc(C(=O)NCCc2ccccc2)c(=O)c2cc(S(=O)(=O)N(C)C)ccc21	none
COC(=O)c1sc(NC(=O)c2cc3c(s2)CCCC3)nc1C	none
CCC(=O)N(C)C[C@H]1Oc2cc(C#CCN(C)C)ccc2S(=O)(=O)N([C@H](C)CO)C[C@@H]1C	none (no result: Gli-Sufu antag, GalR3 antagonist, NR2F2 inh, aDG glyco up)
COCc1cn(CC[C@H]2CC[C@H](NC(=O)c3ccc(F)cc3)[C@@H](CO)O2)nn1	none (no result: Gli-Sufu antag, GalR3 antagonist, NR2F2 inh, aDG glyco up)
COc1ccc(-c2cc(C3CCN(c4cc(Cl)nc(N)n4)CC3)[nH]n2)cc1	Env fusion inh 94
CN(C)S(=O)(=O)c1ccc(C(=O)Nc2nnc(-c3cccs3)o2)cc1	none
COc1ccc(OCc2n(CC(=O)OC3CC(C)CCC3C(C)C)c3ccccc3[n+]2C)cc1 (stereo not given)	Env fusion inh 87
O=C(NC1CCCCC1)C(c1cccs1)N(Cc1cccs1)C(=O)c1cccs1 (stereo not given)	Env fusion inh 94
